From the supplement of paper PMC7411054 come the findings set out here.

Settings in all cases: treatment time: 24 h
The test system of test [1] is A549-ACTB-RAB5A. As to the kind of experiment: lowest phenotypically active concentration; higher = less potent. In outline:
(§1)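 Fifteen gene-edited A549, HepG2 and WPMY1 reporter lines (BFP segmentation plus GFP and RFP/FusionRed markers) were treated at 0.3, 1, 3 or 9 µM for 24 h, four wells each, then imaged live. Live-cell features per well were normalised to DMSO control wells. Deviation required ≥3 of 4 wells beyond the 95th percentile of DMSO Euclidean distances, and reproducibility required median replicate Pearson correlation above the 95th percentile of non-replicates. Phenotypic activity needed both criteria.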

In test [2] the test system is A549-CANX-COX4. Described as above. In outline:
as §1

In test [3] the test system is A549-GM130-SQSTM1. The test is described as above. In outline: as §1
Test [4] has as its system A549-TP53BP1-CLTA. The test is described as above. In a few lines:
as §1

Test [5] relates to A549-TUBA1B-RELA. Described as above. In outline:
as §1

For test [6], the system named is A549-ACTB-RAB5A. As to the kind of experiment: phenotypically active (imaging signature differs from DMSO and reproducible) at any of 0.3-9 uM (binary (1 = active, 0 = inactive)); higher = active. In outline: as §1
Test [7] has as its system A549-CANX-COX4. The description is as above. In outline:
as §1

In test [8] the test system is A549-GM130-SQSTM1. The test is described as above. In outline: as §1
Test [9] relates to A549-TP53BP1-CLTA. The description is as above. In outline:
as §1

Test [10] has as its system A549-TUBA1B-RELA. The description is as above. In a few lines: as §1
In another test the test system is HepG2-ACTB-RAB5A. Described as above. In a few lines: as §1
The subject of the next test is HepG2-CANX-COX4. Described as above. In a few lines:
as §1

The test system of a further test is HepG2-GM130-SQSTM1. The description is as above. In outline: as §1
The next test concerns HepG2-TP53BP1-CLTA. The description is as above. In outline:
as §1

The next test deals with HepG2-TUBA1B-RELA. The test is described as above. In a few lines:
as §1

For a further test, the system named is WPMY1-ACTB-RAB5A. Described as above. In a few lines: as §1
For a further test, the system named is WPMY1-CANX-COX4. Described as above. In a few lines: as §1
The next test has as its system WPMY1-GM130-SQSTM1. The description is as above. In outline:
as §1

For another test, the system named is WPMY1-TP53BP1-CLTA. The description is as above. In outline:
as §1

The next test concerns WPMY1-TUBA1B-RELA. Described as above. In a few lines:
as §1

Structures can show the parent of a compound that is named as a salt.

Consider `CCc1cc(-c2n[nH]c(C)c2-c2ccc3c(c2)OCCO3)c(O)cc1O`, for which the “lowest phenotypically active concentration” value in the test with A549-ACTB-RAB5A [1], in the test with A549-CANX-COX4 [2], with A549-GM130-SQSTM1 [3], with A549-TP53BP1-CLTA [4] and in the test with A549-TUBA1B-RELA [5] was 3 µM in each case. Besides, the phenotypically active in the test on A549-ACTB-RAB5A [6], in the test with A549-CANX-COX4 [7], with A549-GM130-SQSTM1 [8], with A549-TP53BP1-CLTA [9], with A549-TUBA1B-RELA [10] and in the test with HepG2-ACTB-RAB5A was 1 (active) each time. The phenotypically active in the test on HepG2-CANX-COX4, in the test on HepG2-GM130-SQSTM1, with HepG2-TP53BP1-CLTA, with HepG2-TUBA1B-RELA, with WPMY1-ACTB-RAB5A and in the test with WPMY1-CANX-COX4 was 1 (active) each time. In addition, the phenotypically active with WPMY1-GM130-SQSTM1, in the test on WPMY1-TP53BP1-CLTA and in the test on WPMY1-TUBA1B-RELA was 1 (active) each time.

For `O=C1Nc2ccc(F)cc2C1=C1Nc2ccccc2C1=NO` [5'-Fluoroindirubinoxime], the “lowest phenotypically active concentration” value with A549-ACTB-RAB5A [1], in the test on A549-CANX-COX4 [2], in the test with A549-GM130-SQSTM1 [3], with A549-TP53BP1-CLTA [4] and in the test on A549-TUBA1B-RELA [5] was 1 µM throughout. The phenotypically active in the test on A549-ACTB-RAB5A [6], in the test on A549-CANX-COX4 [7], in the test on A549-GM130-SQSTM1 [8], in the test on A549-TP53BP1-CLTA [9], with A549-TUBA1B-RELA [10] and in the test with HepG2-ACTB-RAB5A was 1 (active) throughout. Besides, the phenotypically active with HepG2-CANX-COX4, in the test on HepG2-GM130-SQSTM1, with HepG2-TP53BP1-CLTA, with HepG2-TUBA1B-RELA, in the test with WPMY1-ACTB-RAB5A and with WPMY1-CANX-COX4 was 1 (active) in each case. The phenotypically active with WPMY1-GM130-SQSTM1, with WPMY1-TP53BP1-CLTA and in the test on WPMY1-TUBA1B-RELA was 1 (active) in each case.

With `c1ccc2c(c1)Cc1c(Nc3ccc4c(c3)OCCO4)n[nH]c1-2`, the “lowest phenotypically active concentration” value in the test with A549-ACTB-RAB5A [1], in the test with A549-CANX-COX4 [2], in the test with A549-GM130-SQSTM1 [3], with A549-TP53BP1-CLTA [4] and in the test on A549-TUBA1B-RELA [5] was 3 µM each time. Moreover, the phenotypically active in the test with A549-ACTB-RAB5A [6], in the test on A549-CANX-COX4 [7], with A549-GM130-SQSTM1 [8], with A549-TP53BP1-CLTA [9], with A549-TUBA1B-RELA [10] and in the test with HepG2-ACTB-RAB5A was 1 (active) each time. Besides, the phenotypically active with HepG2-CANX-COX4, with HepG2-GM130-SQSTM1, in the test with HepG2-TP53BP1-CLTA, with HepG2-TUBA1B-RELA, with WPMY1-ACTB-RAB5A and in the test with WPMY1-CANX-COX4 was 1 (active) each time. Moreover, the phenotypically active with WPMY1-GM130-SQSTM1, with WPMY1-TP53BP1-CLTA and with WPMY1-TUBA1B-RELA was 1 (active) throughout.

Consider `Oc1ccc(-c2nc(-c3ccc(F)cc3)c(-c3ccncc3)[nH]2)cc1`, for which the “lowest phenotypically active concentration” value in the test on A549-ACTB-RAB5A [1] was 3 µM; with A549-CANX-COX4 [2], 3 µM; with A549-GM130-SQSTM1 [3], 9 µM; in the test with A549-TP53BP1-CLTA [4] it was 1 µM; in the test on A549-TUBA1B-RELA [5], 3 µM. The phenotypically active in the test on A549-ACTB-RAB5A [6], in the test on A549-CANX-COX4 [7], in the test on A549-GM130-SQSTM1 [8], with A549-TP53BP1-CLTA [9], in the test with A549-TUBA1B-RELA [10] and with HepG2-ACTB-RAB5A was 1 (active) in each case. Further, the phenotypically active in the test with HepG2-CANX-COX4, in the test on HepG2-GM130-SQSTM1, in the test with HepG2-TP53BP1-CLTA, with HepG2-TUBA1B-RELA, in the test on WPMY1-ACTB-RAB5A and in the test with WPMY1-CANX-COX4 was 1 (active) in each case. The phenotypically active in the test with WPMY1-GM130-SQSTM1, in the test with WPMY1-TP53BP1-CLTA and with WPMY1-TUBA1B-RELA was 1 (active) throughout.

Turning to `CN1CC[C@H](c2c(O)cc(O)c3c(=O)cc(-c4ccccc4Cl)oc23)[C@H](O)C1` [Flavopiridol hydrochloride], the “lowest phenotypically active concentration” value in the test with A549-ACTB-RAB5A [1], in the test on A549-CANX-COX4 [2], in the test on A549-GM130-SQSTM1 [3], with A549-TP53BP1-CLTA [4] and with A549-TUBA1B-RELA [5] was not above 0.3 µM in each case. For the same molecule, the phenotypically active in the test on A549-ACTB-RAB5A [6], in the test with A549-CANX-COX4 [7], in the test on A549-GM130-SQSTM1 [8], in the test on A549-TP53BP1-CLTA [9], in the test on A549-TUBA1B-RELA [10] and in the test on HepG2-ACTB-RAB5A was 1 (active) throughout. Besides, the phenotypically active in the test on HepG2-CANX-COX4, in the test on HepG2-GM130-SQSTM1, in the test on HepG2-TP53BP1-CLTA, in the test with HepG2-TUBA1B-RELA, in the test on WPMY1-ACTB-RAB5A and with WPMY1-CANX-COX4 was 1 (active) each time. In addition, the phenotypically active with WPMY1-GM130-SQSTM1, with WPMY1-TP53BP1-CLTA and in the test on WPMY1-TUBA1B-RELA was 1 (active) each time.

For `C[C@@H](N)[C@H]1CC[C@H](C(=O)Nc2ccncc2)CC1`, the “lowest phenotypically active concentration” value with A549-ACTB-RAB5A [1] worked out at 3 µM; with A549-CANX-COX4 [2], 9 µM; in the test on A549-GM130-SQSTM1 [3] it was 9 µM; with A549-TP53BP1-CLTA [4], 3 µM; in the test with A549-TUBA1B-RELA [5] it was 9 µM. Further, the phenotypically active with A549-ACTB-RAB5A [6], with A549-CANX-COX4 [7], in the test on A549-GM130-SQSTM1 [8], in the test with A549-TP53BP1-CLTA [9], with A549-TUBA1B-RELA [10] and in the test with HepG2-ACTB-RAB5A was 1 (active) each time. The phenotypically active with HepG2-CANX-COX4, with HepG2-GM130-SQSTM1, in the test with HepG2-TP53BP1-CLTA, in the test with HepG2-TUBA1B-RELA, in the test with WPMY1-ACTB-RAB5A and with WPMY1-CANX-COX4 was 1 (active) throughout. The phenotypically active in the test on WPMY1-GM130-SQSTM1, with WPMY1-TP53BP1-CLTA and in the test with WPMY1-TUBA1B-RELA was 1 (active) throughout.
